# Compounds with a hit are over-represented: about 19% of the library has one in this group of screens.
# IL-1B inflam inh = blocks inflammasome-driven IL-1 beta release; THP-1 LPS/ATP IL-1B secretion, AlphaLISA, 16 h; hits give low values; activity change, % at 57.5 µM; 360,000 tested, 4.7% active; AID 743279; in the data active means activity change below about -50%; inconclusive means mostly about -30% to -49%
#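 Secreted IL-1B measured by AlphaLISA bead assay after 16 h compound exposure of THP-1 cells; compounds (final up to 57.5 uM) added 1 h before LPS (250 ng/mL) and ATP (1.25 mM) stimulation; lower signal means less secretion.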
# HT1080 IDH1KD tx = toxicity to HT-1080 IDH1 knockdown cells (counter line); 360,000 tested, 2% active; HT-1080 IDH1 knockdown viability, ATP luminescence, 48 h; AID 686971; Potency, µM (top dose mostly 46.1 µM), hits mostly cytotoxic
#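 Using the IDH1-knockdown HT-1080 line run in the same batch and compound series as the NT line, viability after 48 h at 37 °C was determined by CellTiter-Glo luminescence and expressed as % activity.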
# HT1080NT lethal = kills 2HG-producing HT-1080-NT fibrosarcoma cells; HT-1080-NT fibrosarcoma viability, CellTiter-Glo ATP luminescence, 48 h; Potency, µM (top dose mostly 46.1 µM), actives largely listed as cytotoxic; 360,000 tested, 1.6% active;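 further: NT is the 2HG producing partner of a matched IDH1 knockdown line; nearly all actives have a fitted effect of over 55% in size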
#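 A 48-hour cytotoxicity screen used HT-1080-NT cells plated 2 hours before compound delivery. ATP-based CellTiter-Glo luminescence measured viability, normalized to DMSO and no-cell controls.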
# TDP1 cell CPT = growth inhibition of DT40 Tdp1-/-;hTDP1 cells with camptothecin (screen for TDP1 inhibitors) | chicken DT40 Tdp1-/-;hTDP1 cells + 20 nM CPT, ATP luminescence, 48 h | Potency, µM (titrated, usually from 46.2 µM), hits mostly inhibitors | 420,000 tested, 12% active | AID 686979; further: nearly all actives have a fitted effect of over 55% in size
#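 Cell growth measured by CellTiter-Glo luminescence after a minimum 48 h, 37 C compound exposure with 20 nM CPT in Tdp1-knockout DT40 cells stably expressing hTDP1, seeded 400/well; qHTS titration format.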
# TDP1 cell noCPT = qHTS for Inhibitors of human tyrosyl-DNA phosphodiesterase 1 (TDP1): qHTS in cells in absence of CPT; DT40 Tdp1-/- hTDP1 cells, no CPT, ATP luminescence, 48 h; Potency, µM (highest dose often 46.2 µM), hits mostly inhibitors; 420,000 tested, 15% active; AID 686978, 2013; further: nearly all actives have a fitted effect of over 55% in size
#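 Compound effects on proliferation are scored in DT40 Tdp1-/-;hTDP1 cells in the absence of CPT. ATP levels (CellTiter-Glo luminescence) are recorded after a ≥48 hr, 37 °C incubation.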
# Hits are given with their value; i = inactive; ? = inconclusive; nt = not tested or not shown; [ ] = remark or other dose. Unless noted, the call rests on the fitted dose curve; in most records, active means well fitted curve in the direction sought with a large enough effect; inconclusive means small, poorly fitted or top-dose-only effect, or another doubt; inactive means no such curve, though single readings can be large; an effect the other way counts as inactive or inconclusive.
SMILES,IL-1B inflam inh,HT1080 IDH1KD tx,HT1080NT lethal,TDP1 cell CPT,TDP1 cell noCPT
CC(=O)N1Cc2cc(C(=O)NCC(F)(F)F)nc(-c3cccc(-c4cccnc4)c3)c2[C@H]1CCO,i,i,i,i,i
Fc1ccc(CN2CCCN(Cc3nc(-c4ccc5c(c4)OCO5)no3)CC2)cc1,i,i,i,?,?
Cc1ccc2nc(-c3ccc(NC(=O)COC(=O)c4ccco4)cc3)sc2c1,-50.6,?,?,i,?
Cc1nn(-c2ccc(Cl)cc2)c(Cl)c1/C=C(\C#N)C(N)=O,i,i,i,?,?
O=C(Nc1ccc(Cl)cc1)C1CCCCN1S(=O)(=O)c1ccccc1 (configuration not stated),i,?,?,?,7.3µM
Cc1cc(=O)[nH]c(N=N/C(=N/Nc2ccccc2C)c2ccccc2)n1,i,?,?,4.61µM,5.17µM
Cc1cc(-n2c(C)nc3ccccc3c2=O)ccc1NC(=O)c1ccccc1[N+](=O)[O-],nt,nt,nt,18µM,16µM
Cc1ccc(O)c(C(=O)c2cnc3c(c2)c(=O)n(C)c(=O)n3C)c1,i,i,i,?,?
COc1ccc(-c2c(-c3ccc4c(c3)OCO4)c3ccccc3n2C)cc1,i,i,i,?,?
COc1ccc(Br)cc1CNC(=O)Cn1ncn2nc(-c3cccs3)cc2c1=O,nt,nt,nt,12µM,13µM
CCOc1ccc(Oc2ccc(NC(=O)[C@@H](NC(N)=O)[C@@H](C)CC)cc2)cc1,i,i,i,i,i
Cn1c(SCC(=O)NCC2CCCO2)nnc1-c1ccc(Cl)cc1 (configuration not stated),i,i,i,i,i
O=C(NCCc1nnc2ccc(N3CCCCCC3)nn12)c1ccccc1F,i,i,i,?,i
COc1ccc(C(=O)CSc2ccc(-c3ccccc3)nn2)cc1,i,i,i,?,?
Cc1ccc2oc(C(=O)NCC(c3ccco3)N(C)C)c(C)c2c1 (configuration not stated),i,i,i,?,4.1µM
CC(C)(C)NC(=O)COC(=O)c1ccccc1Oc1ccccc1,i,i,i,i,i
Cc1cccc(C(=O)N=C2SC3CS(=O)(=O)CC3N2c2ccccc2)c1 (configuration not stated),i,i,i,i,i
O=C1/C(=C/c2ccco2)SC(=S)N1C1CCS(=O)(=O)C1 (configuration not stated),i,i,i,14.6µM,16.4µM
O=C(O)C1=C[C@H](c2ccc(C(F)(F)F)cc2)C[C@H](OCCCCO)O1,i,i,i,i,i
O=C(CN1CCOCC1)N1CCc2ccccc2C(c2ccccc2)C1 (configuration not stated),i,i,i,i,?
CC(C)NC(=O)N(C)C[C@H]1OCCCC[C@@H](C)Oc2ccc(NC(=O)C3CCCCC3)cc2C(=O)N([C@H](C)CO)C[C@@H]1C,i,i,i,?,12µM
C[C@@H]1CN([C@H](C)CO)S(=O)(=O)c2ccc(C#CC3CCCC3)cc2O[C@H]1CN(C)C(=O)Cc1ccccc1,-81,?,?,5.8µM,5.8µM
CCOC(=O)C1=C(c2ccccc2)NC(=S)NC1c1ccc(C)c([N+](=O)[O-])c1 (configuration not stated),i,i,i,23µM,16µM
Clc1ccc(CN2CCN(c3ncnc4scc(-c5cccs5)c34)CC2)cc1,i,i,i,13µM,16µM
CN(C)CCN(C(=O)c1ccc2c(c1)OCCO2)c1nc2c(Cl)cccc2s1,i,i,i,i,i
SMILES,IL-1B inflam inh,HT1080 IDH1KD tx,HT1080NT lethal,TDP1 cell CPT,TDP1 cell noCPT
NC(=O)CSc1nnc2ccc(-c3ccc(F)cc3)nn12,i,i,i,?,i
CC/C(=C\C(=O)c1ccncc1)Nc1ccc(Br)cc1,-67,i,i,?,?
CC(C)c1ccccc1NC(=S)NC1CCN(Cc2ccccc2)CC1,?,i,i,?,?
COc1ccccc1CN1[C@@H](CC(C)=O)c2cc(C(F)(F)F)ccc2S1(=O)=O,i,i,i,?,?
Cc1c(C(=O)Nc2ccncc2)sc2nc(-c3ccccc3)cn12,i,i,i,18µM,10µM
Cn1c(NCc2ccccc2F)nc2cc(-c3cccc(Cl)c3)sc2c1=O,i,i,i,14.6µM,20.6µM
COc1ccc(Br)c(C(=O)Nc2nc3ccccc3[nH]2)c1,i,i,i,i,5.2µM
O=C(CN1CC(=O)Oc2ccccc21)OCC(=O)c1ccc(F)cc1,i,i,i,?,?
O=C(N/N=C/c1ccc(Cl)c([N+](=O)[O-])c1)c1ccc2nc[nH]c2c1,-96,i,i,i,i
COc1ccc(N(CC(=O)NCc2ccc(Cl)cc2)S(=O)(=O)c2c(C)n[nH]c2C)cc1,i,i,i,i,i
CC(=O)Nc1ccc(C(=O)N2CCCCC2c2cc(C(=O)Nc3ccccc3Cl)no2)cc1 (configuration not stated),i,i,i,i,i

# Source: PubChem
